# Compound activity (PubChem BioAssay)
# Only a sample is shown.
# CYP2C19 activ: human CYP2C19 activators, primary screen, biochemical, luminescence. recombinant CYP2C19, luciferin-H EGE luminescence; hits give high values; 0 = fully inhibited enzyme, 1 = untreated enzyme. activation factor at 5 µM. 96,000 tested, under 10 active. Cytochrome P450 2C19 (Homo sapiens), P33261;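 active = activation factor of at least 2 at 5 µM in the primary screen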
# Target sequence (P33261 whole entry, looked up): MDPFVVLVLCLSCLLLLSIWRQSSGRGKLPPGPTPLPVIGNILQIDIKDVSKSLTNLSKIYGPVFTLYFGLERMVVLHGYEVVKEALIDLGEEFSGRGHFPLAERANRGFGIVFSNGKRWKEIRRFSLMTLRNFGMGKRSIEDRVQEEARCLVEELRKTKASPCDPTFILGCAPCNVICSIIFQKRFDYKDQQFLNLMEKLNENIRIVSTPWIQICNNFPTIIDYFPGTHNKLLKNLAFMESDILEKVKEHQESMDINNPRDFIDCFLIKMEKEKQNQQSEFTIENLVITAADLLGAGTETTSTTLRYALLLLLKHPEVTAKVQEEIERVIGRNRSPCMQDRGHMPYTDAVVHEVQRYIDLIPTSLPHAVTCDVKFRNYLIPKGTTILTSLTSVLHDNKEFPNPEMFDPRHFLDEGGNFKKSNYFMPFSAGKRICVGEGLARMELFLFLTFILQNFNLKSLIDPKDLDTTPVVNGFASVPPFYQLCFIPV
# CYP2C9 activ: human CYP2C9 activators, primary screen, biochemical, luminescence | Cytochrome P450 2C9 (Homo sapiens), P11712 | recombinant CYP2C9, luciferin-H conversion; hits give high values; factor 1 = untreated enzyme, 0 = blocked | activation factor at 5 µM | 96,000 tested, 1.4% active | AID 1024, 2008;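 active = activation factor of 2 or more for CYP2C9 at a 5 µM dose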
# PostGolgi ctrl: growth inhibition of yeast control strain, primary screen, counter-screen for post-Golgi transport modulator project | AID 738, 2007 | efflux-deficient yeast background strain, growth absorbance A615, 16 h | inhibition, % at 10 µM | 98,000 tested, 5% active
# PostGolgi yeast: phenotypic screen on post-Golgi transport, primary screen | post-Golgi transport phenotypic cell assay | inhibition, % at 10 µM | 98,000 tested, 0.9% active | AID 739, 2007;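 note: yeast cells grown in 1536-well plates; yeast grown about 18 h at 30C before absorbance read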
# CYP2C9 inh: blockers of cytochrome P450 2C9 activity – biochemical, luminescence, ADME assay, primary screen; P11712; CYP2C9 Supersomes, luciferin-H conversion; inhibition, % at 5 µM; 96,000 tested, 20% active;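 active = blocking of liver enzyme CYP2C9 beyond about 50% at 5 µM, limit read from the data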
# CYP2C19 inh: blockers of cytochrome P450 2C19 activity – biochemical, luminescence, ADME assay, primary screen | P33261 | CYP2C19 Supersomes, luciferin-H EGE luminescence, 30 min | inhibition, % at 5 µM | 96,000 tested, 21% active | AID 778, 2007;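 active = CYP2C19 inhibition above a set limit at 5 µM in the primary screen, cut at about 50% in these data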
# Numbers stand for hits; - = inactive; . = no result shown. Cut-off read from the data, not from the text of the source, unless noted: active = inhibition above about 30%; inactive = the rest.
SMILES,CYP2C19 activ,CYP2C9 activ,PostGolgi ctrl,PostGolgi yeast,CYP2C9 inh,CYP2C19 inh
Cc1c(Cl)c([N+](=O)[O-])nn1CC(=O)N1CCc2ccccc2C1,-,-,-,-,-,-
COCC(=O)c1[nH]c2ccccc2c1C,-,-,-,-,-,-
Cc1cccc2c(C(=O)O)c3c(nc12)CCCCC3,-,-,-,-,-,-
Cc1cc(C)nc(SCCn2c(N3CCC(C)CC3)nc3c2c(=O)n(C)c(=O)n3C)n1,-,-,.,.,-,-
O=C(NC1CCCCCC1)c1cccc(N2CCCC2=O)c1,-,-,-,-,-,56.9
O=C(CCCOc1ccccc1)N1CCN(S(=O)(=O)c2cccs2)CC1,-,-,-,-,-,-
N#Cc1c(N)nc2c3c(sc(=N)c2c1N)NC(=O)CC3c1ccccc1 (stereo not given),-,-,-,-,-,73
O=C(CCC1COc2ccccc2O1)NCc1ccco1 (stereo not given),-,-,-,-,-,-
COc1nc(C#N)nc(N(C)C)n1,-,-,-,-,-,-
CSc1nc2nc3c(c(=O)n2[nH]1)CCCC3,-,-,-,-,-,-
CCOC(=O)c1[nH]c(CSc2nnc(-c3ccncc3)n2CCOC)c(C(=O)OCC)c1C,-,-,-,-,94.3,65.0
CCCn1c(SCc2ccc(Cl)cc2)nc2c1c(=O)[nH]c(=O)n2C,-,-,60,-,-,67
CCC1CCCCN1C(=O)COC(=O)c1ccc(S(=O)(=O)N2CCOCC2)cc1 (stereo not given),-,-,-,-,-,-
Cn1c(N)c(C(=O)COC(=O)C2(c3cccc(F)c3)CCCC2)c(=O)n(C)c1=O,-,-,-,-,-,-
N#Cc1cn(Cc2ccccc2)c2ccccc12,-,-,-,-,84,91
Cc1ccc(Oc2ccc(NC(=O)CCC(=O)OCC(=O)c3cccs3)cc2)cc1C,-,-,-,-,-,-
CCOC(=O)c1ccc(NCC(O)COc2ccccc2)cc1 (stereo not given),.,.,-,-,.,.
COc1cccc(-c2nc(NCCN3CCOCC3)c3ccccc3n2)c1O,-,-,-,-,55.7,-
CC1(C)Cc2nc(N)c(C(=O)NCCO)cc2CO1,-,-,-,-,-,-
Cc1cc(C)nc(SCC2COc3ccccc3O2)n1 (stereo not given),-,-,-,-,-,-
O=C(c1ccncc1)N1C2C=CC(C2)C1(C(F)(F)F)C(F)(F)F (stereo not given),-,-,-,-,60.6,-
COC(=O)c1cccc(NC(=O)Cc2ccc(OC)cc2)c1C,-,-,-,-,67.2,92.3
CN(C)CCNc1oc(COc2ccc(-c3ccccc3)cc2)nc1C#N,-,-,-,-,-,-
O=C(CSc1nc2ccccc2o1)Nc1ccccc1,-,-,-,-,-,63.4
O=C(O)c1ccccc1C1=Nc2ccc(O)cc2Oc2cc(O)ccc21,-,-,-,-,-,-
SMILES,CYP2C19 activ,CYP2C9 activ,PostGolgi ctrl,PostGolgi yeast,CYP2C9 inh,CYP2C19 inh
CCOC(=O)C1CCN(c2nc3ccccc3nc2C(C#N)C(=O)OC(C)C)CC1 (stereo not given),-,-,-,-,-,91.6
COc1ccc(OC)c(NC(=O)c2cn(C)c(=O)c3cc(OC)c(OC)cc23)c1,-,-,-,-,74,-
Cc1cc(C)c(OCC(=O)Nc2cccc(NC(=O)c3ccco3)c2)c(Br)c1,-,-,.,.,74,96
O=C(Cn1c(C(F)(F)F)nc2ccccc21)c1ccc(F)cc1,-,-,-,-,-,-
O=C(Cn1c(N2CCN(c3ccccc3)CC2)nc2ccccc21)c1ccccc1,-,-,-,-,-,-
O=P(Cc1ccncc1)(c1ccccc1)c1ccccc1,-,-,-,-,-,59.6
COc1ccc(-c2noc(CCC(=O)Nc3nc4ccccc4s3)n2)cc1,-,-,-,-,68,-
COc1ccc(NC(=O)C2OCCc3ccccc32)c(OC)c1 (stereo not given),-,-,-,-,-,91
CCN1CCN(Cc2ccc(NC(=O)Nc3ccccc3OC)cc2)CC1,-,-,-,-,-,-
CC(C)OC(=O)C1C2C=CC3(CN(Cc4cccs4)C(=O)C13)O2 (stereo not given),-,-,.,.,-,-
COc1ccc(NC(=O)C2CCC(C)(C(=O)O)C2(C)C)cc1 (stereo not given),-,-,-,-,-,-
